Seven molecules from PubChem BioAssay (NCI) can be followed below.

Values joined by “and” are separate entries in the source; they are usually repeats but may differ in a detail not shown here. Equal entries are not always repeated. This is part of a sample that, as a whole, favours compounds with a hit. Of some 83,000 tested, about 20% had one in any assay.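 Values shown are percent growth following 48 h exposure of cells in 96-well plates to a single concentration of compound; below 10 was considered active.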 Values without a mark were called inactive. Active and inactive are the calls of the source.

Among the test systems are DU-145 prostate; K-562 leukemia; MALME-3M melanoma; MDA-MB-231 breast; RXF 393 renal; SF-268 CNS; SF-295 CNS; SF-539 CNS; UACC-257 melanoma; M14 melanoma; HCT-15 colon; HT29 colon; SNB-75 CNS; SNB-19 CNS; U251 CNS; PC-3 prostate; SK-MEL-5 melanoma; UACC-62 melanoma; LOX IMVI melanoma; SK-MEL-28 melanoma.
What all share (assay): NCI-60 one-dose screen, 48 h (100 = growth as untreated, 0 = no growth, -100 = all killed)
Holding throughout (conditions): 10 µM unless noted

Regarding `O=C(NN1C(=O)/C(=C/C=C/c2ccc([N+](=O)[O-])o2)SC1=S)c1ccncc1`, the growth in the experiment with DU-145 prostate is -95% (active); with K-562 leukemia, 3.03% (active); in the experiment on MALME-3M melanoma, -91.7% (active); in the experiment with MDA-MB-231 breast, -96.5% (active); with RXF 393 renal it was -93.6% (active); with SF-268 CNS, -75.7% (active). Besides, the growth was -82.8% (active) with SF-295 CNS; -100% (active) in the experiment on SF-539 CNS; -86.7% (active) with UACC-257 melanoma; -67.9% (active) in the experiment on M14 melanoma; -78.9% (active) in the experiment with HCT-15 colon; -67.2% (active) in the experiment on HT29 colon. Further, the growth is -38.6% (active) in the experiment with SNB-75 CNS; -96.8% (active) in the experiment with SNB-19 CNS; -91.2% (active) in the experiment on U251 CNS; -63% (active) in the experiment with PC-3 prostate; -99.5% (active) in the experiment with SK-MEL-5 melanoma; -100% (active) with UACC-62 melanoma. Moreover, the growth in the experiment with LOX IMVI melanoma was -94% (active); with SK-MEL-28 melanoma it was -88.9% (active).

Consider `CC(=O)Nc1cccc(-n2c(COc3ccc(Br)cc3)nc3ccccc32)c1`, for which the growth with DU-145 prostate is 106% and 89.7%; in the experiment on K-562 leukemia, 91.4% and 106%; with MALME-3M melanoma it was 96.3% and 98.8%; in the experiment with MDA-MB-231 breast it was 80% and 102%; in the experiment with RXF 393 renal it was 82.4% and 106%; with SF-268 CNS, 91% and 103%. The growth with SF-295 CNS was 89.6% and 103%; in the experiment on SF-539 CNS, 87.4% and 106%; in the experiment on UACC-257 melanoma, 130% and 107%; with M14 melanoma, 109% and 108%; in the experiment on HCT-15 colon, 88.7% and 107%; in the experiment with HT29 colon, 123% and 115%. The growth with SNB-75 CNS was 89% and 94.7%; in the experiment with SNB-19 CNS, 96.9% and 98.7%; in the experiment on U251 CNS, 94.9% and 113%; in the experiment on PC-3 prostate, 72.8% and 103%; with SK-MEL-5 melanoma, 90.3% and 103%; in the experiment with UACC-62 melanoma, 71.9% and 91.9%. Also, the growth was 91.8% and 104% with LOX IMVI melanoma; 101% and 106% in the experiment on SK-MEL-28 melanoma.

Turning to `COc1c(F)ccc(C(=O)Nc2ccc3nc(NC(=O)C4CCCN(S(=O)(=O)c5ccc(C(C)(C)C)cc5)C4)sc3c2)c1F` (stereo not given), the growth with DU-145 prostate is 79.5%; in the experiment on K-562 leukemia, 26.5%; in the experiment with MALME-3M melanoma it was 77.3%; with MDA-MB-231 breast, 47%; in the experiment on RXF 393 renal it was 14.9%; in the experiment with SF-268 CNS it was 68.5%. Moreover, the growth in the experiment on SF-295 CNS is 78.3%; in the experiment with SF-539 CNS, 74%; in the experiment with UACC-257 melanoma, 69.3%; in the experiment with M14 melanoma it was 87.6%; in the experiment with HCT-15 colon, 63.3%; in the experiment with HT29 colon, 55.4%. Further, the growth with SNB-75 CNS is 66.4%; in the experiment on SNB-19 CNS, 78.2%; in the experiment with U251 CNS it was 58.8%; with PC-3 prostate it was 45.8%; in the experiment on SK-MEL-5 melanoma, 66.5%; with UACC-62 melanoma it was 55.9%. Also, the growth with LOX IMVI melanoma is 43.9%; in the experiment on SK-MEL-28 melanoma it was 81.3%.

As for `CC[C@]12C=CCN3CC[C@@]4(c5ccc(OC)cc5N(C)[C@H]4[C@@](O)(C(=O)OC)[C@@H]1OC(=O)CCC[P+](c1ccc(OC)cc1)(c1ccc(OC)cc1)c1ccc(OC)cc1)[C@@H]32`, the growth in the experiment on DU-145 prostate is -75.4% (active); in the experiment on K-562 leukemia it was -1.75% (active); in the experiment with MALME-3M melanoma, -97.8% (active); in the experiment on MDA-MB-231 breast it was -97% (active); with RXF 393 renal it was -92.6% (active); in the experiment on SF-268 CNS, -34.3% (active). The growth in the experiment on SF-295 CNS was -93.7% (active); in the experiment on SF-539 CNS, -98.9% (active); in the experiment with UACC-257 melanoma, -93.5% (active); with M14 melanoma it was -88.4% (active); with HCT-15 colon it was -86.3% (active); with HT29 colon, -84.3% (active). Also, the growth was -34% (active) in the experiment on SNB-75 CNS; -96.7% (active) in the experiment with SNB-19 CNS; -93.7% (active) in the experiment on U251 CNS; -78.8% (active) with PC-3 prostate; -99.6% (active) with SK-MEL-5 melanoma; -97.1% (active) in the experiment on UACC-62 melanoma. Further, the growth in the experiment with LOX IMVI melanoma is -96.4% (active); with SK-MEL-28 melanoma, -96.3% (active).

On to `O=C(N=Nc1c(O)[nH]c2ccc(Br)cc12)c1ccc2nc(-c3ccc(Cl)cc3)[nH]c2c1`, for which the growth in the experiment on DU-145 prostate is -4.97% (active); in the experiment on K-562 leukemia, 10%; in the experiment on MALME-3M melanoma, -34.7% (active); in the experiment with MDA-MB-231 breast, -89.5% (active); in the experiment on RXF 393 renal, -42.3% (active); in the experiment on SF-268 CNS it was -16.2% (active). Moreover, the growth is -62.8% (active) in the experiment with SF-295 CNS; -100% (active) in the experiment with SF-539 CNS; 46% in the experiment with UACC-257 melanoma; -3.86% (active) in the experiment with M14 melanoma; 58.9% in the experiment on HCT-15 colon; 10.7% with HT29 colon. Besides, the growth in the experiment with SNB-75 CNS is -18% (active); with SNB-19 CNS it was -27.2% (active); with U251 CNS, -91.8% (active); in the experiment on PC-3 prostate, 10%; in the experiment with SK-MEL-5 melanoma, 37.3%; with UACC-62 melanoma it was -74.8% (active). In addition, the growth with LOX IMVI melanoma is -100% (active); in the experiment on SK-MEL-28 melanoma it was -96.3% (active).

As to `Nc1nnc(-c2cncc(Br)c2)c(-c2c[nH]c3ccc(Cl)cc23)n1`, the growth is 99.4% in the experiment with DU-145 prostate; 30.5% with K-562 leukemia; 99.3% in the experiment with MALME-3M melanoma; 74.7% in the experiment on MDA-MB-231 breast; 63.5% in the experiment on RXF 393 renal; 88.6% with SF-268 CNS. Besides, the growth in the experiment with SF-295 CNS was 92.4%; in the experiment on SF-539 CNS, 72.5%; in the experiment on UACC-257 melanoma it was 108%; with M14 melanoma, 86.4%; in the experiment with HCT-15 colon, 55.4%; in the experiment on HT29 colon it was 106%. For the same molecule, the growth was 57.2% in the experiment with SNB-75 CNS; 73.1% in the experiment on SNB-19 CNS; 83.9% in the experiment on U251 CNS; 90.5% in the experiment with PC-3 prostate; 70.4% with SK-MEL-5 melanoma; 73.7% in the experiment with UACC-62 melanoma. Moreover, the growth is 77.3% in the experiment on LOX IMVI melanoma and 91.2% in the experiment with SK-MEL-28 melanoma.

For `Cc1cc(C)c2[nH]c(=O)c(C(c3nnnn3Cc3ccc4c(c3)OCO4)N3CCN(C)CC3)cc2c1` (stereo not given), the growth with DU-145 prostate is 103%; in the experiment with K-562 leukemia, 107%; in the experiment on MALME-3M melanoma, 110%; in the experiment with MDA-MB-231 breast, 112%; in the experiment with RXF 393 renal, 114%; with SF-268 CNS it was 101%. For the same molecule, the growth in the experiment on SF-295 CNS was 104%; in the experiment on SF-539 CNS, 104%; with UACC-257 melanoma it was 110%; in the experiment on M14 melanoma, 111%; in the experiment with HCT-15 colon it was 110%; in the experiment on HT29 colon, 110%. Moreover, the growth with SNB-75 CNS was 115%; in the experiment on SNB-19 CNS it was 101%; with U251 CNS it was 104%; in the experiment with PC-3 prostate, 111%; in the experiment on SK-MEL-5 melanoma, 107%; with UACC-62 melanoma it was 104%. In addition, the growth with LOX IMVI melanoma is 100%; with SK-MEL-28 melanoma it was 105%.
